Test results: paper PMC5540273 (PLoS ONE, 2017)

What follows are compounds tested on KIT-autoinhibited. Settings: concentration: 1 μM, replicates: in singlicate; n = 1.
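Further: KINOMEscan kinase panel screen.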

| Compound | %Inh [%] |
| --- | --- |
| O=C(NCCNc1ccnc(Nc2ccc(F)cc2)n1)c1cc2ccccc2s1 [GSK1379874] | 0 |
| CCn1cnc2c(N)ncnc21 [GW345098] | 7 |
| O=C1Cc2cc(Nc3nc(NCc4cccc(S(=O)(=O)C(F)(F)F)c4)ncc3C(F)(F)F)ccc2N1 | 0 |
| Cl.Oc1cccc(Nc2ccnc3cc(-c4ccncc4)ccc23)c1 [GW494601] | 32 |
| Cn1cc(-c2ccc3c(c2)CCN3C(=O)Cc2ccccc2Cl)c2c(N)ncnc21 [GSK2608885] | 4 |
| NS(=O)(=O)CCc1cccc(Nc2nccc(-c3c(-c4cccc(NC(=O)c5c(F)cccc5F)c4)nn4ccccc34)n2)c1 [GSK336735] | 13 |
| O=c1cc(N2CCOCC2)nc2n(Cc3cccc(Cl)c3Cl)c(C3CC3)nn12 [GSK2358994] | 15 |
| COc1ccc(COc2cc(-n3cnc4ccccc43)sc2C(N)=O)cc1 [GSK1024304] | 0 |
| c1ccc(-c2n[nH]cc2-c2ccnc3ccccc23)nc1 [GW271431] | 11 |
| CN(C1=C(c2ccccc2)C(=O)NC1=O)c1ccccc1 [SB-334860] | 0 |
| COc1ccc(CNC(=O)NC2CCN(c3ccnc(Nc4ccc(OC)cc4)n3)C2)cc1 (stereo not shown) [GSK1379727] | 0 |
| COc1cc2c(cc1OC[C@@H](O)CO)ncc1c3ccc(C#N)cc3[nH]c21 | 48 |
| c1ccc(-c2cc(-c3c[nH]nc3-c3ccccn3)ccn2)cc1 [GW576604] | 0 |
| Cc1cccc(-c2nc(-c3ccc(S(C)(=O)=O)cc3)sc2-c2ccncc2)c1 | 7 |
| Cc1cccc(Cn2ccn3c(=O)cc(N4CCOCC4)nc23)c1 [GSK2297542] | 1 |
| Fc1ccc(-c2nn3c(OCC(F)(F)F)cccc3c2-c2ccncc2)cc1 [GW514784] | 0 |
| N#Cc1c(N2CCOCC2)sc(-c2ccn[nH]2)c1-c1ccc(Cl)cc1 | 1 |
| COc1cc2c(cc1OCCN1CCN(C)CC1)ncc1c3ccc(C#N)cc3[nH]c21 | 71 |
| CC(=O)Nc1ccc(COc2ccc(Nc3ccnc4cc(-c5ccccn5)ccc34)cc2)cc1.Cl [GW440148] | 72 |
| [2H]C([2H])(c1cccc(C(F)(F)F)c1C)n1ccn2c(=O)nc(N3CCOCC3)cc12 [GSK2336394] | 0 |
| COc1ccc(Nc2nccc(N3CCC(NC(=O)Nc4cccc(C(C)=O)c4)C3)n2)cc1 (stereo not shown) [GSK1379731] | 0 |

What follows are compounds tested on KIT. Settings: concentration: 1 μM, replicates: in singlicate; n = 1.

| Compound | %Inh [%] |
| --- | --- |
| CCc1nc(-c2cccc(C)c2)c(-c2ccnc(NCc3ccccc3)c2)s1 | 26 |
| O=c1cc(N2CCOCC2)nc2n(Cc3cccc4ccccc34)ccn12 [GSK2333389] | 11 |
| CN1c2ccc(NCc3ccc(F)cc3)cc2-c2c(cnn2C)S1(=O)=O | 24 |
| Cc1ccc(NC(=O)c2ccnc(N3CCN(C)CC3)c2)cc1-c1ccc(C(=O)NCC2CC2)cc1 [GW775604] | 27 |
| Cc1ccc(C(=O)NCC(N)=O)cc1-n1c(C)cc(OCc2ccc(F)cc2F)c(Br)c1=O | 6 |
| COCCNC(=O)c1ccc(-c2cc(C(=O)NC3CC3)cc(F)c2C)cc1 [GW868318] | 26 |
| COc1ccc(Nc2ncc(C#N)c(Nc3ccccc3C(N)=O)n2)cc1N1CCN(C)CC1.Cl [GSK1558669] | 99.9 |
| COc1ccc(S(=O)(=O)NC2CCN(c3cc(C)nc(Nc4cccc(C#N)c4)n3)CC2)cc1.O=C(O)C(F)(F)F [GSK1653539] | 8 |
| COc1ccc(Nc2nccc(N3CCC(NC(=O)Nc4cc(C)ccc4C)C3)n2)cc1 (stereo not shown) [GSK1379741] | 25 |
| CC(C)(C)n1cnc2c(N)ncnc21 [SKF-97359] | 0 |
| COc1cc2ncn(-c3cc(OCc4sccc4Cl)c(C(N)=O)s3)c2cc1OC [GSK448459] | 31 |
| COC(=O)Nc1nc2cc(Oc3ccc(NC(=O)Nc4cc(F)ccc4F)cc3)ccc2[nH]1.Cl [GW701424] | 100 |
| Cc1c2ccc(N(C)c3ccnc(Nc4cccc(S(N)(=O)=O)c4)n3)cc2nn1Cc1ccccc1.Cl.Cl [GW787226] | 99.9 |
| O=C(NCCNc1ccnc(Nc2ccc(F)cc2)n1)c1cc2ccccc2s1 [GSK1379874] | 0 |
| CCn1cnc2c(N)ncnc21 [GW345098] | 20 |
| O=C1Cc2cc(Nc3nc(NCc4cccc(S(=O)(=O)C(F)(F)F)c4)ncc3C(F)(F)F)ccc2N1 | 16 |
| Cl.Oc1cccc(Nc2ccnc3cc(-c4ccncc4)ccc23)c1 [GW494601] | 99.8 |

| Compound | %Inh [%] |
| --- | --- |
| Cn1cc(-c2ccc3c(c2)CCN3C(=O)Cc2ccccc2Cl)c2c(N)ncnc21 [GSK2608885] | 99.9 |
| NS(=O)(=O)CCc1cccc(Nc2nccc(-c3c(-c4cccc(NC(=O)c5c(F)cccc5F)c4)nn4ccccc34)n2)c1 [GSK336735] | 100 |
| O=c1cc(N2CCOCC2)nc2n(Cc3cccc(Cl)c3Cl)c(C3CC3)nn12 [GSK2358994] | 0 |
| COc1ccc(COc2cc(-n3cnc4ccccc43)sc2C(N)=O)cc1 [GSK1024304] | 23 |
| c1ccc(-c2n[nH]cc2-c2ccnc3ccccc23)nc1 [GW271431] | 20 |
| CN(C1=C(c2ccccc2)C(=O)NC1=O)c1ccccc1 [SB-334860] | 16 |
| COc1ccc(CNC(=O)NC2CCN(c3ccnc(Nc4ccc(OC)cc4)n3)C2)cc1 (stereo not shown) [GSK1379727] | 16 |
| COc1cc2c(cc1OC[C@@H](O)CO)ncc1c3ccc(C#N)cc3[nH]c21 | 63 |
| c1ccc(-c2cc(-c3c[nH]nc3-c3ccccn3)ccn2)cc1 [GW576604] | 9 |
| Cc1cccc(-c2nc(-c3ccc(S(C)(=O)=O)cc3)sc2-c2ccncc2)c1 | 18 |
| Cc1cccc(Cn2ccn3c(=O)cc(N4CCOCC4)nc23)c1 [GSK2297542] | 38 |
| Fc1ccc(-c2nn3c(OCC(F)(F)F)cccc3c2-c2ccncc2)cc1 [GW514784] | 24 |
| N#Cc1c(N2CCOCC2)sc(-c2ccn[nH]2)c1-c1ccc(Cl)cc1 | 25 |
| COc1cc2c(cc1OCCN1CCN(C)CC1)ncc1c3ccc(C#N)cc3[nH]c21 | 83 |
| CC(=O)Nc1ccc(COc2ccc(Nc3ccnc4cc(-c5ccccn5)ccc34)cc2)cc1.Cl [GW440148] | 100 |
| [2H]C([2H])(c1cccc(C(F)(F)F)c1C)n1ccn2c(=O)nc(N3CCOCC3)cc12 [GSK2336394] | 14 |
| COc1ccc(Nc2nccc(N3CCC(NC(=O)Nc4cccc(C(C)=O)c4)C3)n2)cc1 (stereo not shown) [GSK1379731] | 49 |
